Active and inactive are the calls of the source.
Legend:
[1] = tested on: Human papillomavirus type 1a protein E7 (residues 44-93); assay: HPV1a E7 fragment binders on microarrays, primary screen, biochemical, small-molecule microarray, residues 44-93, 635 nm fluorescence (AID 1108); conditions: small-molecule microarray binding, fluorescence 635 nm; higher = more signal;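 also: E7 fragment applied at 1 µg/mL in TBST for 1 h at 4 C; score combines spot fluorescence with its signal to noise ratio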
[2] = modulators of HCV replicon luciferase signal, primary screen, HCV replication inhibitor project, Huh7 cells, luciferase reporter (AID 1109); conditions: 48 h, higher = more signal;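 also: huh7 hepatoma cells harbouring a luciferase neomycin HCV replicon reporter; luciferase luminescence as measure of HCV replicon replication; test concentration not given here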
[3] = molecular target: Left-right determination factor 2 (Homo sapiens) (UniProt O00292); assay: LEFTY2 binders on small-molecule microarrays, primary screen, biochemical, small-molecule microarray, 635 nm fluorescence scan (AID 1110); conditions: LEFTY2 binding, higher = more signal
Chain of Left-right determination factor 2 (Homo sapiens) (O00292 whole entry, looked up): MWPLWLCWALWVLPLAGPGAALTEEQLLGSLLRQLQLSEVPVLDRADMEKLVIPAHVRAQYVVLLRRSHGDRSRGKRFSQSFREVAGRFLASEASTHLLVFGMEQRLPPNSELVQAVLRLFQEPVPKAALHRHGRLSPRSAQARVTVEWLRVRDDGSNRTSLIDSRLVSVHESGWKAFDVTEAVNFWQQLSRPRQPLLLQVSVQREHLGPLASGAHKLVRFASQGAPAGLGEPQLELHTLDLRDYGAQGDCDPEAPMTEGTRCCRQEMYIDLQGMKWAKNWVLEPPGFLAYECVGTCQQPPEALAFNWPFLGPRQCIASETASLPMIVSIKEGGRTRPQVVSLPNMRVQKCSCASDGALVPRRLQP

[4] = molecular target: Calmodulin-1 (Homo sapiens) (UniProt P0DP23); assay: CALM1 binders on microarrays, EGTA buffer, profiling panel, biochemical, small-molecule microarray, Cy5-labelled CALM1 (AID 1111); conditions: Cy5-CALM1 binding fluorescence, higher = more signal;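 also: labelled calmodulin applied in Tris saline Tween buffer holding calcium plus EGTA and DTT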
[5] = molecular target: Calmodulin-1 (Homo sapiens) (UniProt P0DP23); assay: calcium-bound CALM1 binders on microarrays, profiling panel, artefact control for SMM control-protein annotation, biochemical, small-molecule microarray, Cy5-labelled CALM1, plus calcium (AID 1112); conditions: Cy5-CALM1 binding fluorescence, higher = more signal;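 also: score merges spot fluorescence with signal to noise from triplicate slides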
[6] = small-molecule microarray binders of probe aWnt5a, primary screen, biochemical, biotinylated probe, 635/667 nm fluorescence (AID 1113); conditions: higher = more signal;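 also: score merges 667 nm fluorescence intensity with signal-to-noise per printed feature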
[7] = small-molecule microarray binders of probe aShh, primary screen, biochemical, biotinylated probe, 635/667 nm fluorescence (AID 1114); conditions: higher = more signal;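 also: probe is biotin-labelled aShh protein from a stem cell growth factor screen; measures binding of labelled protein to compounds printed on the slide; score merges feature fluorescence at 667 nm with signal-to-noise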
[8] = small-molecule microarray binders of probe aNog, primary screen, biochemical, biotinylated probe, 635/667 nm fluorescence (AID 1115); conditions: higher = more signal;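 also: probe is biotinylated aNog protein used at 0.15 µg/mL for 1 h at 4 C; z-score combines 667 nm fluorescence of each spot with its signal to noise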
[9] = molecular target: Torsin-1A-interacting protein 1 (Homo sapiens) (UniProt Q5JTV8); assay: LAP1 binders from COS7 cell lysate, primary screen, small-molecule microarray, 635/667 nm fluorescence (AID 1116); conditions: COS7-hLAP1 lysate binding, 635 nm fluorescence, higher = more signal
Chain of Torsin-1A-interacting protein 1 (Homo sapiens) (Q5JTV8 whole entry, looked up): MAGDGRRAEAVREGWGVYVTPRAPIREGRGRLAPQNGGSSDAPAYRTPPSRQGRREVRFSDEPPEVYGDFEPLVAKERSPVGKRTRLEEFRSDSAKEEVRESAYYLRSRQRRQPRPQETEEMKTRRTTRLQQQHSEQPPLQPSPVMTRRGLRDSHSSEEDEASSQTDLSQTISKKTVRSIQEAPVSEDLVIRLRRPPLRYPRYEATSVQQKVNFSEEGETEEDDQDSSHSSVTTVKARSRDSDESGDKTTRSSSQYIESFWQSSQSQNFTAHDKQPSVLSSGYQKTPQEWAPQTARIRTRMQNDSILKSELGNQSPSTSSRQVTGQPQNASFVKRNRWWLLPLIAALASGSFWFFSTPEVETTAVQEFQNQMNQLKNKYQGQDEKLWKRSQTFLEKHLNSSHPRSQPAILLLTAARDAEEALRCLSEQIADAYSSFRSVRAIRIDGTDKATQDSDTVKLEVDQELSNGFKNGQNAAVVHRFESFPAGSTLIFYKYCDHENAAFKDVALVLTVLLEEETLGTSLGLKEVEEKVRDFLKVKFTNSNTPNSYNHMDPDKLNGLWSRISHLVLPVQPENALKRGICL

[10] = molecular target: Alpha-bungarotoxin (Bungarus multicinctus) (UniProt P60615); assay: alpha-bungarotoxin binders on microarray, profiling panel, artefact control for SMM control protein annotation, biochemical, small-molecule microarray, Alexa647 label, 635/667 nm fluorescence (AID 1117); conditions: alpha-BTX-A647 binding fluorescence, higher = more signal
Chain of Alpha-bungarotoxin (Bungarus multicinctus) (P60615 whole entry, looked up): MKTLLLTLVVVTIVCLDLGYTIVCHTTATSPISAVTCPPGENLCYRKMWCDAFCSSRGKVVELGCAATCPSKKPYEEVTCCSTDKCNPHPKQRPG

Albumin (Bos taurus) = Albumin (Bos taurus) (UniProt P02769); assay: bovine serum albumin binders on microarray, profiling panel, artefact control for SMM control protein annotation, biochemical, small-molecule microarray, Alexa647 label, 635/667 nm fluorescence (AID 1118); conditions: BSA-A647 binding, fluorescence 635 nm, higher = more signal;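 also: score merges 667 nm emission intensity and signal-to-noise per printed compound spot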
Chain of Albumin (Bos taurus) (P02769 whole entry, looked up): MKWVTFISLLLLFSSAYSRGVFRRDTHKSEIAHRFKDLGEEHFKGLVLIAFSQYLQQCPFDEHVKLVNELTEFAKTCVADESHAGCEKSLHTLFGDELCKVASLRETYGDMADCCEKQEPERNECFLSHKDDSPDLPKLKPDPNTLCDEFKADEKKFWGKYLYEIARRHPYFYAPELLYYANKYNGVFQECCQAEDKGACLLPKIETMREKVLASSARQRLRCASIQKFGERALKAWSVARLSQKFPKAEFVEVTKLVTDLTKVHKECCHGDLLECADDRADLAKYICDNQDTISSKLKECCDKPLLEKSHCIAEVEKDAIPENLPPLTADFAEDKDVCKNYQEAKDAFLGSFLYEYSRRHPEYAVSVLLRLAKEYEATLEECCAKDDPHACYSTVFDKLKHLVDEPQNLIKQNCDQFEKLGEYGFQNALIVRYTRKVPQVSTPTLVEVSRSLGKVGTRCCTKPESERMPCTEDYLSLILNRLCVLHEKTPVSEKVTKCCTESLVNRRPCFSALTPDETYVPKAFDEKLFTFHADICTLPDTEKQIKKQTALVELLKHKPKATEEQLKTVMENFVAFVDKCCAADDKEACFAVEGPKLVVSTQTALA

[11] = small-molecule microarray binders of probe aXIP, primary screen, biochemical, NeuroSMM set, 635/667 nm fluorescence (AID 1119); conditions: higher = more signal, called active from +8 up or from −8 down;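 also: probe is the protein aXip251-270 applied at 1 µg/mL to compound-printed slides; binding of probe to printed compounds measured as 667 nm fluorescence plus signal to noise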
[12] = small-molecule binders of probe aNOTCH3, primary screen, biochemical, small-molecule microarray, 635/667 nm fluorescence (AID 1120); conditions: higher = more signal;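 also: probe is a biotin-tagged antibody raised against NOTCH3 rather than NOTCH3 protein; score merges spot fluorescence near 667 nm with spot signal to noise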
[13] = small-molecule binders of probe aNOTCH2, primary screen, biochemical, small-molecule microarray, 635/667 nm fluorescence (AID 1121); conditions: higher = more signal;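 also: score merges feature fluorescence read at 667 nm with its signal to noise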
[14] = molecular target: Carbonic anhydrase 2 (Homo sapiens) (UniProt P00918); assay: CAII small-molecule binders, profiling panel, biochemical, small-molecule microarray, Alexa647-labelled CAII (AID 1122); conditions: CAII-A647 binding fluorescence, higher = more signal
[15] = COS7 lysate on small-molecule microarray, probe aHis, 635 nm (AID 1123); conditions: COS7 cell lysate, fluorescence, higher = more signal;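 also: z-score combines 667nm fluorescence intensity with signal-to-noise per printed compound spot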
[16] = compound binding in COS7 lysate, probe aLAP1, primary screen, cell lysate, small-molecule microarray (AID 1124); conditions: probe aLAP1, fluorescence, higher = more signal;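 also: lysate comes from COS7 cells expressing LAP1 and is applied at 0.3 µg/mL; score merges spot fluorescence near 667 nm with signal-to-noise over triplicate slides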
Sam68 (KHDRBS1) = assay: Sam68 small-molecule binders, primary screen, biochemical, small-molecule microarray, 635 nm fluorescence (AID 1125); conditions: small-molecule microarray binding, higher = more signal;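 also: score merges 667 nm channel intensity with signal to noise over triplicate slides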
[17] = tested on: Chordin-like protein 2 (CHRDL2); assay: CHRDL2 small-molecule binders, primary screen, biochemical, small-molecule microarray, 635 nm fluorescence (AID 1126); conditions: small-molecule microarray binding, fluorescence 635 nm; higher = more signal;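 also: printed compound slides probed with Chrdl2 protein at 4 µg/mL for 1 h at 4 C; score merges 667 nm emission intensity with signal to noise over three replicate slides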
[18] = molecular target: Concanavalin-A (Canavalia ensiformis) (UniProt P02866); assay: ConA small-molecule binders, primary screen, artefact control for SMM control protein annotation, biochemical, small-molecule microarray, Alexa647 label, 635 nm (AID 1127); conditions: ConA-A647 binding fluorescence, higher = more signal;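 also: z combines 667 nm emission intensity with signal-to-noise across three replicate slides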
Chain of Concanavalin-A (Canavalia ensiformis) (P02866 whole entry, looked up): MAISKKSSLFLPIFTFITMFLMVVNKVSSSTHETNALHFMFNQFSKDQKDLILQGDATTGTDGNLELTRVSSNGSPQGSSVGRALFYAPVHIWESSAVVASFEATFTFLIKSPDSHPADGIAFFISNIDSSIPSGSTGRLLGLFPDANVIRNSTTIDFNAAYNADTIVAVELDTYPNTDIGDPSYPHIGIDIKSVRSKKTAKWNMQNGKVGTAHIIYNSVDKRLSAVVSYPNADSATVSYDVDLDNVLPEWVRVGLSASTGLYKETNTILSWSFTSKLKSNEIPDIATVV

| SMILES | composite z-score [1] | z-score [2] | composite z-score [3] | composite z-score [4] | composite z-score [5] | composite z-score [6] | composite z-score [7] | composite z-score [8] | composite z-score [9] | composite z-score [10] | composite z-score (Albumin (Bos taurus)) | composite Z-score [11] | composite z-score [12] | composite z-score [13] | composite z-score [14] | composite z-score [15] | composite z-score [16] | composite z-score (Sam68 (KHDRBS1)) | composite z-score [17] | composite z-score [18] |
| --- | --- | --- | --- | --- | --- | --- | --- | --- | --- | --- | --- | --- | --- | --- | --- | --- | --- | --- | --- | --- |
| N#Cc1ccc(NN2C(C(O)c3ccc(F)cc3)C=CC3C(=O)N(c4ccccc4)C(=O)C32)cc1 (stereo not given) | 0.771 | -0.41 | -0.81 | 2.39 | 1.04 | 0.0334 | -0.0578 | 1.83 | 2.24 | 1.05 | 0.824 | 0.383 (inactive) | -0.16 | -0.138 | 0.318 | 2.59 | 0.905 | -0.306 | -1.55 | 0.536 |
| CCOC(=O)c1ccc(NC(=O)O[C@H]2[C@H](OC(=O)Nc3ccc4c(c3)OCO4)[C@H](OC(=O)Nc3ccc4c(c3)OCO4)[C@@H](OC)O[C@@H]2CO)cc1 | 1.03 | 0.295 | 0.803 | 1.41 | -0.179 | 0.0771 | 0.369 | 0.252 | 0.645 | 1.22 | 0.0541 | 1.52 (inactive) | 0.411 | 0.077 | 0.49 | 1.52 | 0.551 | 1.3 | 0.393 | 1.18 |
| COc1ccc([Si](C)(C)[C@H]2[C@H](CCO)O[C@@]3(C(=O)N(Cc4cccc(N5C(=O)COc6ccccc65)c4)c4ccccc43)[C@@H]2C)cc1 | -0.502 | -4.98 | 0.0828 | 0.851 | 0.675 | -0.0417 | -0.0146 | 0.26 | 0.474 | 0.252 | 0.336 | 0.0953 (inactive) | -0.0343 | 0.0425 | 0.338 | 0.317 | 0.232 | 0.297 | 0.0083 | 0.567 |
| OCC1CC(c2ccccc2)=NO1 (stereo not given) | -1.07 | 0.381 | 0.43 | -0.759 | -0.445 | -0.0084 | -0.248 | 0.21 | 0.19 | -0.0251 | -0.558 | -0.228 (inactive) | -0.185 | -0.124 | -0.179 | -0.53 | -0.437 | -0.424 | 0.843 | -0.36 |
| CN(C)C(=O)C1N=C(c2ccc(OCCCO)cc2)N(c2ccccc2)O1 (stereo not given) | 1.41 | -0.842 | 1.28 | 1.21 | -0.0846 | -0.0486 | -0.0733 | -0.461 | 0.81 | 0.741 | 0.0877 | 0.794 (inactive) | 0.147 | 0.0674 | 0.846 | 1.15 | 0.502 | 1.32 | 0.267 | 0.988 |
| CCCNC(=O)[C@@H]1c2ccccc2C(=O)N(C(C)C)[C@H]1c1ccc(CO)cc1 | 0.123 | -0.362 | -0.378 | -0.193 | 0.0439 | -0.104 | 0.0062 | -0.287 | 0.625 | -0.182 | -0.342 | 0.251 (inactive) | -0.0728 | -0.0567 | 0.322 | 0.113 | 0.784 | 0.437 | -0.605 | 0.208 |
| COC(=O)c1c(CC[C@@H](CO)NC(=O)N[C@H](Cn2cc(C3(O)CCCCC3)nn2)C(C)C)oc(C(C)=O)c1C(=O)OC | 1.01 | -0.415 | 0.724 | 0.169 | -0.715 | 0.002 | 0.151 | 0.141 | 0.748 | 1.65 | -0.471 | 0.183 (inactive) | 0.0282 | -0.0878 | 0.209 | 0.32 | -0.0003 | 1.14 | 0.513 | 1.16 |
| CC(C)OC(=O)C=C1C[C@@H](c2ccc(C(F)(F)F)cc2)O[C@@H](c2ccc(C(F)(F)F)cc2)O1 | 1.44 | -0.512 | -0.467 | 0.808 | 0.776 | -0.0643 | 0.536 | -0.261 | 2.25 | 1.83 | 0.856 | -0.451 (inactive) | -0.102 | -0.128 | 0.717 | 2.61 | 0.35 | 0.886 | -0.782 | 1.09 |
| C=CC[C@]1(C(=O)NCCN2CCOCC2)N=C(c2ccc(OCCCO)cc2)O[C@H]1c1ccccc1CN=[N+]=[N-] | 0.396 | -1.59 | 0.632 | 0.21 | -0.528 | 0.0023 | -0.203 | -0.193 | 0.554 | -0.0452 | -0.91 | 0.363 (inactive) | -0.273 | 0.0855 | 0.724 | 1.41 | 0.034 | 0.826 | 1.38 | -0.438 |
| COc1ccc(CN(C2=CC[C@@]3(C(N)=O)C(=O)C(Cl)=C(Cl)C(=O)[C@@]3(C#N)C2)S(=O)(=O)c2ccc(Br)cc2)cc1 | 0.731 | -1.56 | -0.885 | 1.1 | 0.391 | -0.11 | -0.0769 | 0.784 | 1.02 | -0.181 | 1 | 0.317 (inactive) | -0.128 | -0.0273 | 0.863 | 1.84 | 0.834 | 0.295 | -1.54 | 0.0331 |
| COCCOC(=O)N1C(=O)[C@@]2(c3cc(C#CCCO)ccc31)[C@H](C(=O)Nc1nc3ccccc3s1)[C@H]1C(=O)O[C@H](c3ccccc3)[C@H](c3ccccc3)N1[C@@H]2c1ccccc1OCCO | 0.792 | -1.71 | 0.674 | 0.827 | -0.112 | -0.0025 | 0.0469 | -0.588 | 0.811 | 1.45 | 0.623 | 0.0088 (inactive) | 0.436 | 0.297 | 0.542 | 1.22 | 0.627 | 1.29 | 0.524 | 1.14 |
| COCCOC(=O)N1C(=O)[C@@]2(c3cc(C#Cc4ccc(OC)cc4)ccc31)[C@H](C(=O)Nc1nc3ccccc3s1)[C@H]1C(=O)O[C@H](c3ccccc3)[C@H](c3ccccc3)N1[C@@H]2c1ccc(O)cc1 | 1.38 | -0.841 | 0.631 | 0.876 | -0.138 | 0.0559 | 0.314 | -0.376 | 0.37 | 1.34 | 0.374 | 0.364 (inactive) | 0.214 | -0.118 | -0.111 | 1.91 | 0.171 | 1.33 | 0.576 | 1.16 |
| C[C@@H]1NC(=O)[C@@]23C(=O)N[C@@H](Cc4ccccc4)C2[C@H](C)[C@@]2(C)O[C@H]2C3/C=C/C/C=C\CNC(=O)[C@@H]2CCCN2C1=O (stereo not given in full) | -0.496 | 0.606 | -0.301 | -0.535 | -0.556 | -0.196 | -0.0553 | -0.122 | -0.313 | -0.123 | -0.397 | -0.433 (inactive) | -0.078 | -0.139 | 0.742 | -0.0175 | -0.11 | -1 | 0.18 | -0.327 |
| NCCCCCCNC(=O)[C@@H]1C[C@@H]2C(=O)N[C@@H](CCCCN)C(=O)N2[C@@H]1c1cccc(OCCO)c1 | 1.32 | -0.661 | 1.1 | 1.02 | 1.2 | 0.188 | 1.05 | 2.03 | 0.882 | 0.933 | -0.907 | 2.87 (inactive) | 0.645 | 0.163 | 0.584 | -0.191 | 0.767 | 1.2 | 1.05 | 0.718 |
| CN(C)CCCNC(=O)[C@@H]1c2ccccc2C(=O)N(Cc2ccccc2Cl)[C@H]1c1ccc(CO)cc1 | 0.0979 | -1.7 | -0.505 | -0.139 | -0.464 | -0.124 | -0.114 | 0.213 | 0.779 | 1.74 | 0.301 | 0.247 (inactive) | -0.236 | -0.0993 | 0.73 | 1.17 | 0.982 | 0.671 | -0.349 | -0.284 |
| C=CCOC(=O)[C@H]1[C@@H]2C(=O)O[C@@H](c3ccccc3)[C@@H](c3ccccc3)N2[C@@H](c2ccc(OCCOC(=O)[C@@H]3C[C@@H]4C(=O)N[C@@H](CCCCNC(C)=O)C(=O)N4[C@@H]3c3ccc(O)cc3)cc2)[C@]12C(=O)Nc1ccc(I)cc12 | 1.37 | -1.14 | 0.637 | 0.48 | -0.215 | -0.0519 | 0.131 | 0.381 | 1.65 | 1.78 | -0.689 | 1.53 (inactive) | 0.108 | 0.0083 | 0.631 | 1.69 | 0.719 | 1.29 | 1.01 | 0.764 |

From PubChem BioAssay
